Results on 96 molecules are retold here after PubChem BioAssay AID371 (SRMLSC, 2006).

Out of some 3,300 compounds screened, about 280 (8.5%) were called active. What follows is part of a selection rich in actives, with near analogues and random picks from the rest. A number with no mark means an inactive call.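 The calls were made as follows: active = mean growth inhibition over the two runs of 50% or more; inactive = mean growth inhibition under 50%.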

The nature of the assay: A549 NSCLC cell proliferation inhibitors – ATP luminescence, human non-small cell lung line, primary screen (AID 371).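 Also: compound exposure lasted 72 h before the ATP read; 0% = untreated cell signal and 100% = no luminescence left.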 Particulars: at 10 µM, active compounds read high.
For the molecule `CC1(C)Cc2nc3sc4c(N(CCO)CCO)ncnc4c3cc2CO1`, the growth inhibition is 2.92%.
The value for `CCC(=O)Oc1ccc(C(CC)C(CC)c2ccc(OC(=O)CC)cc2)cc1` (stereo unspecified) was 62.3% (active).
The figure for `CCOC(=O)Cc1nnc(Nc2cccc(O)c2)c2ccccc12` is -1.35%.
The figure for `COc1ccccc1OCC(=O)Nc1ccc(S(=O)(=O)Nc2cc(C)nc(C)n2)cc1` is 5.4%; for `COC(=O)c1cc(Br)c(=O)n(-c2cc(C)on2)c1` it is 5.44%.
With `COC(=O)CSc1nc(-c2cccs2)ccc1C#N`, the growth inhibition was 14.7%.
Take `Cc1ccc2[nH]c3c(N4CCN(Cc5ccccc5)CC4)ncnc3c2c1`: the growth inhibition is 80.6% (active).
The value for `Cc1cccc(CN2CCN(C(c3ccccc3)c3ccc(Cl)cc3)CC2)c1` (stereo unspecified) was 3.35%; that for `CCCCC(=O)O[C@]1(C(=O)CO)CC[C@H]2[C@@H]3CCC4=CC(=O)CC[C@]4(C)[C@H]3[C@@H](O)C[C@@]21C` was 21.6%; that for `CC(C)(C)c1ccc(C(O)CCCN2CCC(C(O)(c3ccccc3)c3ccccc3)CC2)cc1` (stereo unspecified) was 95.9% (active).
In the case of `OCCOCCNc1ncnc2c1cnn2-c1ccccc1`, the growth inhibition was 5.28%.
For `COC(=O)c1c(C)[nH]c(C(=O)OCc2ccc(F)cc2)c1C`, the growth inhibition is 13%.
The figure for `CCn1cc(C(=O)NCC2CCCO2)c(=O)c2cc(F)c(N3CCN(C)CC3)cc21` (stereo unspecified) is -0.9%; for `CCOC(=O)C1CCCN(c2nc3ccccc3nc2C(C#N)C(=O)OC(C)COC)C1` (stereo unspecified) it is 24.2%.
The figure for `O=c1c2ccccc2[nH]c(=S)n1CCN1CCC(=C(c2ccc(F)cc2)c2ccc(F)cc2)CC1` is 69.1% (active); for `CCCCCOc1ccc(C(=O)NCC(=O)NCC(=O)OCC)cc1` it is 36.1%.
With `CN=c1sc2ccccc2n1CC(O)COc1ccccc1` (stereo unspecified), the growth inhibition was 25.3%.
The figure for `CN(C)CCC=C1c2ccccc2CCc2ccccc21` is 26.6%; for `NC(=O)C(c1ccccc1)C1CCCC1` (stereo unspecified) it is 2%; for `c1ccc2[nH]c(-c3cscn3)nc2c1` it is 5.76%.
With `Nn1c(SCC(=O)Nc2ccc3c(c2)OCCO3)nnc1C(F)(F)F`, the growth inhibition was 14.6%.
The figure for `CCOC(=O)c1c(CN2CCN(C)CC2)n(C)c2cc(Br)c(OC)cc12` is 89.8% (active).
The value for `N=c1c2c(-c3ccccc3)c(-c3ccccc3)n(Cc3ccccc3)c2ncn1CCCn1ccnc1` was 91.5% (active).
The value for `CCC(CC)n1[nH]c(=O)cc1N` was 1.19%; that for `COc1cccc(C2=CC(c3ccccc3)n3ncnc3N2)c1` (stereo unspecified) was 11.9%.
`NC(=O)c1ccccc1OCCOCCOCCOc1ccccc1C(N)=O`: the growth inhibition is 4.77%.
`Cc1ccc2[nH]c3c(c2c1)CN(C(=O)CN1CCCc2ccccc21)CC3`: the growth inhibition is 69% (active).
On to `CCCC(=O)Nn1cnc2c(c1=O)C1(CCCC1)Cc1ccccc1-2`, for which the growth inhibition is 5.85%.
The value for `O=C1c2ccccc2C(=O)N1CCN1CCc2ccccc21` was 8.36%.
Consider `COc1cccc(-c2nc(NCCN3CCOCC3)c3ccccc3n2)c1O`, for which the growth inhibition was 80.7% (active).
The figure for `Cc1ccc2[nH]c3c(N4CCOCC4)ncnc3c2c1` is 34.7%.
For the molecule `COc1ccc(C(=O)Cn2c(N3CCCCC3)nc3c2c(=O)n(C)c(=O)n3C)cc1OC`, the growth inhibition was 8.72%.
The value for `O=C(NCc1ccco1)c1ccc(=O)oc1` was -3.09%; that for `CCCSc1ccc2nc(NC(=O)OC)[nH]c2c1` was 53.2% (active).
The value for `CNCCC=C1c2ccccc2CCc2ccccc21` was 79.8% (active); that for `Cc1sc(-n2c(C)ccc2C)c(C#N)c1C` was -0.27%; that for `C=CCSc1nnc2n(CCc3ccccc3)c(=O)c3c4c(sc3n12)COC(C)(C)C4` was 12.2%.
As for `Cc1cc(C)cc(-n2c3nc4ccccc4nc3c3c(=O)n(Cc4ccco4)cnc32)c1`, the growth inhibition is 72.2% (active).
Turning to `N#Cc1nc(COc2ccc(Cl)cc2)oc1N1CCN(Cc2ccccc2)CC1`, the growth inhibition was 21.8%.
The value for `COC(=O)CNc1nc(-c2cccnc2)nc2ccccc12` was 6.85%; that for `CCOC(=O)C1=C(C)N=C2SC(C)C(=O)N2C1c1cccc(F)c1` (stereo unspecified) was -4.33%; that for `COC(=O)CSc1ncnc2c1sc1nc(-c3ccco3)c3c(c12)CC(C)(C)OC3` was 4.18%.
On to `O=C(COc1ccccc1)Nc1ccc(-c2nnc(-c3ccco3)o2)cc1`, for which the growth inhibition is -6.02%.
For `COC(=O)CCc1c(C)[nH]c(C(=O)OCc2ccccc2)c1C`, the growth inhibition is 3.52%.
The value for `c1ccc2c(NCC3CCCO3)nc(-c3ccncc3)nc2c1` (stereo unspecified) was 13.1%.
Regarding `Nc1nnc(-c2cccc(Cl)c2Cl)c(N)n1`, the growth inhibition is 14.4%.
Regarding `CN1CCc2c(C#N)c(N3CCCCC3)nc(NCc3ccccc3)c2C1`, the growth inhibition is 90.4% (active).
The figure for `CN(CCCCCC(=O)/C=N/O)Cc1ccccc1` is 1.07%; for `CCOC(=O)/C(C#N)=C1/SC(CCO)C(=O)N1c1ccccc1` (stereo unspecified) it is -8.59%; for `CC(=O)Nc1cc2c(cc1Br)OCCO2` it is -4.42%.
Regarding `COCCCNc1nc2c(c(=O)n(C)c(=O)n2C)n1Cc1cccc(OC)c1`, the growth inhibition was 33.1%.
The figure for `CCOC(=O)CSc1nc(C)c(C(C)=O)cc1C#N` is 7.6%.
The value for `COc1cccc(-c2nc(NC(C)C)c3ccccc3n2)c1O` was 77.9% (active); that for `N#CC(C#N)C(c1ccsc1)c1c(-c2ccccc2)[nH][nH]c1=O` (stereo unspecified) was 7.27%; that for `CCCC(CCC(=O)Nc1ccc(C(=O)OC)cc1)C(=O)O` (stereo unspecified) was 5.31%.
`COC(=O)c1ccccc1NC(=O)C1COc2ccccc2O1` (stereo unspecified): the growth inhibition was 11.9%.
The value for `CCOC(=O)c1cc2c(=O)n3cccc(C)c3nc2n(C)c1=N` was 27.1%; that for `CCOC(=O)CNC(=O)CNC(=O)c1ccc(OC)cc1` was 2.92%.
On to `O=C(O)CCCCCN1C(=O)CCC1=O`, for which the growth inhibition is -0.47%.
As for `COc1cccc(Cn2c(NCc3ccco3)nc3c2c(=O)n(C)c(=O)n3C)c1`, the growth inhibition is 51.8% (active).
As to `O=c1c2sc3nc(N4CCOCC4)c4c(c3c2ncn1Cc1ccco1)CCCC4`, the growth inhibition is 22.7%.
In the case of `c1ccc(-c2nc(NCC3CCCO3)c3ccccc3n2)nc1` (stereo unspecified), the growth inhibition was 60.2% (active).
The figure for `COc1cccc(C2C(C(=O)c3cc4ccccc4o3)=C(O)C(=O)N2CCN(C)C)c1OC` (stereo unspecified) is 1.22%; for `Cc1nn(CC(=O)NCCN2CCOCC2)c(=O)c2ccccc12` it is 1.62%; for `O=C1OC2CCC1(c1ccccc1)C2` (stereo unspecified) it is -2.09%.
The value for `CCOC(=O)c1ccc(N2C(=O)CC(Sc3nnc(C)s3)C2=O)cc1` (stereo unspecified) was -4.68%.
As for `N#C/C(C(=O)N1CCOCC1)=C1/SC(Cc2ccccc2)C(=O)N1c1ccccc1` (stereo unspecified), the growth inhibition was 0%.
The value for `Nc1nc(Cl)nc2c1ncn2[C@@H]1O[C@H](CO)[C@@H](O)[C@H]1O` was 33.3%.
The figure for `Cc1ccc(-c2ccccc2NC(=O)C2C3C=CC(C3)C2C(=O)O)o1` (stereo unspecified) is 1.09%; for `Cc1nnc2n(-c3ccccc3)c(=O)c3c4c(sc3n12)CC(C)CC4` (stereo unspecified) it is 12.7%.
The figure for `COc1ccc(C(=O)N/C(N)=N/c2nc3ccccc3o2)cc1` is 28.8%; for `O=C1C2ON(c3ccccc3)C(c3cccnc3)C2C(=O)N1c1ccc(Cl)c(Cl)c1` (stereo unspecified) it is 3.11%; for `COc1ccccc1-c1nnc2sc(C3CCCCC3)nn12` it is 24.4%.
As to `CCCCc1oc2ccccc2c1C(=O)c1cc(I)c(OCCN(CC)CC)c(I)c1`, the growth inhibition is 83.4% (active).
As to `CN1CCCN(C(c2ccccc2)c2ccc(Cl)cc2)CC1` (stereo unspecified), the growth inhibition was 78.7% (active).
The value for `N#Cc1nc(-c2ccccc2Cl)oc1N1CCCCC1` was 25.2%.
With `CCCCCCc1cc2cc(C(=O)NC)c(=N)oc2cc1O`, the growth inhibition is 87.4% (active).
The figure for `CCOC(=O)C1/C(=N\O)CC(C)(O)C(C(=O)OCC)C1c1ccc(N(C)C)cc1` (stereo unspecified) is 7.47%; for `Cc1nn(C)cc1/C=N/n1nnnc1N` it is 3.1%.
Take `CN(C)c1ccc(O)c2c1CC1CC3[C@@H](N(C)C)C(=O)C(C(N)=O)=C(O)[C@]3(O)C(=O)C1=C2O` (stereo partly specified): the growth inhibition was 59.9% (active).
The figure for `O=S(=O)(c1ccccc1)N1CCC(N2CCCCCC2)CC1` is 11.3%; for `COc1ccc(NC(=O)CSC2=C(C#N)C(c3ccco3)C3=C(CCCC3=O)N2)c(OC)c1` (stereo unspecified) it is 10.5%.
With `COc1ccc(OC)c(C2/C(=C(\O)c3ccc4c(c3)OCCO4)C(=O)C(=O)N2CCCN(C)C)c1` (stereo unspecified), the growth inhibition is 7.35%.
The value for `OCCNc1nc(-c2ccccc2)c2ccccc2n1` was -2.09%; that for `Fc1cnc(N2CCOCC2)nc1NCc1ccccc1` was -1.26%.
For the molecule `c1ccc(-n2ncc3c(NCC4CCCO4)ncnc32)cc1` (stereo unspecified), the growth inhibition is 33.8%.
The figure for `O=C1c2ccccc2-c2onc3ccc(NCc4ccco4)c1c23` is 50.2% (active).
In the case of `CCOc1ccc(Cc2nc(N)nc(N)n2)cc1`, the growth inhibition was 2.96%.
The value for `Cc1ccc(/C(O)=C2/C(=O)C(=O)N(Cc3ccco3)C2c2cccs2)cc1` (stereo unspecified) was -0.53%; that for `COC(=O)/C(=C1/Oc2cc(C)oc(=O)c2S1)C(F)(F)F` was 76.1% (active).
For the molecule `CCOC(=O)c1[nH]c2ccc(F)cc2c1NC(=O)CCN1CCSCC1`, the growth inhibition was 0.98%.
With `CCOC(=O)C1CCN(c2nc3ccccc3nc2C(C#N)C(=O)OCCOC)CC1` (stereo unspecified), the growth inhibition is 13.4%.
The figure for `COc1cccc(-c2nc(NC(C)(C)C)c3ccccc3n2)c1O` is 20.9%.
For the molecule `CCn1c(SCC(=O)Nc2ccccc2C(=O)OC)nnc1-c1ccc(N)cc1`, the growth inhibition is -4.2%.
Turning to `CCOC(=O)c1c(NC(=O)CCN2CCOCC2)sc2c1CC(C)(C)OC2`, the growth inhibition is 5.84%.
For the molecule `COc1ccc(Nc2cc(C)nc3ccccc23)cc1`, the growth inhibition was 31.3%.
